Assay results: PubChem BioAssay (NCI)
Compounds without any hit were thinned out: in the full panel of roughly 83,000, 20% have a hit.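 The test compound was applied at a single concentration to cells in 96-well plates for 48 hours, and percent growth was recorded.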 A number with no mark means an inactive call. Activity calls are given as the source filed them. The calls were made as follows: active = growth percent below 10; inactive = the rest.

Experiments:
Assay in all cases: NCI-60 one-dose screen, 48 h (100 = growth as untreated, 0 = no growth, -100 = all killed)
Details in all cases: 10 µM unless noted
NCI-H23 lung = system: NCI-H23 lung
NCI-H322M lung = system: NCI-H322M lung
HOP-62 NSCLC = system: HOP-62 NSCLC
NCI-H460 lung = system: NCI-H460 lung
HOP-92 NSCLC = system: HOP-92 NSCLC
NCI-H522 lung = system: NCI-H522 lung
A549/ATCC NSCLC = system: A549/ATCC NSCLC
786-0 renal = system: 786-0 renal
COLO 205 colon = system: COLO 205 colon
DU-145 prostate = system: DU-145 prostate
K-562 leukemia = system: K-562 leukemia
MALME-3M melanoma = system: MALME-3M melanoma
MDA-MB-231 breast = system: MDA-MB-231 breast
RXF 393 renal = system: RXF 393 renal
SF-268 CNS = system: SF-268 CNS
SF-295 CNS = system: SF-295 CNS
SF-539 CNS = system: SF-539 CNS
UACC-257 melanoma = system: UACC-257 melanoma
M14 melanoma = system: M14 melanoma
NCI-H226 lung = system: NCI-H226 lung

| Compound | growth (NCI-H23 lung) | growth (NCI-H322M lung) | growth (HOP-62 NSCLC) | growth (NCI-H460 lung) | growth (HOP-92 NSCLC) [%] | growth (NCI-H522 lung) | growth (A549/ATCC NSCLC) | growth (786-0 renal) | growth (COLO 205 colon) | growth (DU-145 prostate) | growth (K-562 leukemia) | growth (MALME-3M melanoma) | growth (MDA-MB-231 breast) | growth (RXF 393 renal) | growth (SF-268 CNS) | growth (SF-295 CNS) | growth (SF-539 CNS) | growth (UACC-257 melanoma) | growth (M14 melanoma) | growth (NCI-H226 lung) |
| --- | --- | --- | --- | --- | --- | --- | --- | --- | --- | --- | --- | --- | --- | --- | --- | --- | --- | --- | --- | --- |
| CC(C)c1ccc(C(=O)OC2CCCC2)cc1 | 100% | 99.2% | 93.1% | 105% | 80.2 | 103% | 117% | 107% | 103% | 106% | 120% | 101% | 103% | 118% | 95.1% | 106% | 108% | 125% | 93.9% |  |
| Oc1ccc(Br)cc1Sc1cc(Br)ccc1O | 9.64% (active) | 92% | 84.7% |  | 22.1 |  | 50.6% | 100% | 113% | 76.4% | 49.2% | 40.9% | 56.7% | 76.8% | 55.3% | 98.9% | 45.3% | 52.1% | 39.9% | 98.2% |
| CN(C)c1ccc(/C=C/c2sc3ccc4ccccc4c3[n+]2C)cc1 | -25.9% (active) | -10.5% (active) | -73.3% (active) | -40.9% (active) |  |  | -14% (active) | -90.8% (active) | -85.8% (active) | -40% (active) | 0.148% (active) | -48.8% (active) | -61.5% (active) | -95.1% (active) | -65.1% (active) | -35.4% (active) | -54.6% (active) | -48.7% (active) | -76.5% (active) | -29.4% (active) |
| S=C1SCN(Cc2cccs2)CN1Cc1cccs1 | 107% | 99.4% | 122% | 101% | 79.9 | 46.7% | 96.8% | 102% | 108% | 110% | 63.6% | 107% | 93.4% | 104% | 100% | 104% | 96.8% | 94.5% | 94.3% |  |
| Cc1ccc2cccc(OC(=O)Nc3cccc(C(F)(F)F)c3)c2n1 | 37.1% | 88.7% |  | 27.5% |  | 37.2% | 42.7% | 78.6% | 62.3% | 71.1% | 33.5% | 82% | 86.6% | 95.6% | 95% | 6.24% (active) | 96.4% | 87.3% | 85.5% | 67.7% |
| O=C(c1ccccc1)C(O)C(Br)(CBr)c1ccccc1 (centres undefined) | 74.9% | 101% | 107% |  | 47.2 | -30.8% (active) | 88.5% | 105% | 120% | 87.1% | 50.8% | 99.9% | 91.6% | 105% | 98.8% | 103% | 107% | 72.5% |  | 90.2% |
| OC(c1cc2ccc(C(F)(F)F)cc2c2cc(C(F)(F)F)ccc12)C1CCCCN1 (centres undefined) | -95.8% (active) | -91.5% (active) | -100% (active) | -100% (active) |  | -87.7% (active) |  | -85% (active) |  | -99.3% (active) | -95% (active) | -72.6% (active) | -79.1% (active) | -79.6% (active) | -81.7% (active) | -96% (active) | -88.1% (active) | -86.4% (active) | -85.2% (active) | -71.4% (active) |
| O=C(O)c1cccc2cccc(-c3c4ccc(=O)c(O)c-4oc4c(O)c(O)ccc34)c12 | 89.3% | 97.2% |  | 100% | 93.8 | 90.9% | 96.4% | 98.8% | 111% | 98.2% | 70.6% | 102% | 83% | 94.4% | 92.8% | 103% | 89.4% | 110% | 92.5% | 95.5% |
| Nc1nc(-c2ccccc2)nc(N)c1N=O | 97.3% | 100% |  | 23.8% | 65.3 | -7.61% (active) | 66% | 83.6% |  | 88.8% | 31.7% | 91.3% | 93.8% | 63.9% | 77.2% | 108% | 77.5% | 54.4% | 67.3% | 90.4% |
